# Assay results: PubChem BioAssay (NCATS)
# Results filed as inconclusive are left out. Activity calls are given as the source filed them. Unless noted, calls follow the shape of the dose curve; as a rule, active = well fitted curve in the direction sought with a large enough effect; inconclusive = small, poorly fitted or top-dose-only effect, or another doubt; inactive = no such curve, though single readings can be large; an effect the other way counts as inactive or inconclusive.
# Legend:
# [1] = Quantitative High-Throughput drug screen in 47 multiple myeloma cell lines against the NCATS MIPE library collection: PCM6_Riken cell viability assay (AID 1919870); also: nearly all actives have a fitted effect of over 30% in size
# Method in brief: (§1)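 500 cells/well; MIPE 4.0 drugs pin-transferred; 48 h, 37C, 5% CO2. CellTiter-Glo, 5 min RT, luminescence. Controls: DMSO 100%, media 0%.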
# [2] = Quantitative High-Throughput drug screen in 47 multiple myeloma cell lines against the NCATS MIPE library collection: KMS11_JCRBsus cell viability assay (AID 1919873); also: nearly all actives have a fitted effect of over 50% in size
# Method in brief: as §1
# [3] = Quantitative High-Throughput drug screen in 47 multiple myeloma cell lines against the NCATS MIPE library collection: KMS28BM_JCRB cell viability assay (AID 1919874); also: nearly all actives have a fitted effect of over 35% in size
# Method in brief: as §1
# [4] = qHTS for identification of novel therapeutic agents for treatment of microphthalmiaassociated transcription factor (MiT) renal cell carcinoma (RCC) (AID 1963991; calls by dose curve); conditions: CellTiter-Glo, 48 h; for z-score: stronger effect = lower value
# Method in brief: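 Viability of three TFE3-fusion renal carcinoma lines measured by CellTiter-Glo after 48 h treatment with each of 1912 compounds at 11 concentrations. Responses scaled between DMSO (100%) and empty wells (0%) before curve fitting.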
# [5] = Quantitative High-Throughput drug screen in 47 multiple myeloma cell lines against the NCATS MIPE library collection: OPM2_DSMZ cell viability assay (AID 1919872); also: nearly all actives have a fitted effect of over 30% in size
# Method in brief: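 Approved and investigational drugs from MIPE 4.0 were added by pin tool to 500 cells per well. After 48 hours at 37C, ATP-based CellTiter-Glo luminescence indicated remaining viability.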
# [6] = qHTS drug screen for cell cycle checkpoint inhibitors in PARPi-resistant BRCA-mutant ovarian cancer cell lines. (AID 1963452; calls by dose curve); conditions: PEO1/OlaR viability, CellTiter-Glo luminescence, 96 h; for Z-AUC: stronger effect = lower value
# Method in brief: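 PEO1, PEO4 and PEO1/OlaR ovarian cancer cells, 600 per well, exposed 96 h at 37C to a dilution series. Viability read by CellTiter-Glo luminescence, normalized to DMSO and empty wells; activity summarized as Z-AUC.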
# AA1029 = assay: qHTS profiling for inhibitors of Plasmodium falciparum proliferation (AID 504749); also: nearly all actives have a fitted effect of over 60% in size; conditions: P. falciparum in erythrocytes, SYBR Green DNA, 72 h; series mostly up to 28.7 µM
# Method in brief: (§2)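 SYBR Green fluorescence (ex 485 nm, em 535 nm) reports parasite DNA after 72 h compound exposure of infected red cells at 0.3% parasitemia, 2.5% hematocrit; signal normalized to 0.29 uM artemisinin and vehicle wells.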
# ATS189 = assay: as above; conditions: P. falciparum in erythrocytes, SYBR Green DNA, 72 h; series mostly up to 28.7 µM
# Method in brief: as §2
# CP185 = assay: as above; conditions: P. falciparum in erythrocytes, SYBR Green DNA, 72 h; series mostly up to 28.7 µM
# Method in brief: as §2
# CP191 = assay: as above; conditions: P. falciparum in erythrocytes, SYBR Green DNA, 72 h; series mostly up to 28.7 µM
# Method in brief: as §2
# CP192 = assay: as above; conditions: P. falciparum in erythrocytes, SYBR Green DNA, 72 h; series mostly up to 28.7 µM
# Method in brief: as §2
# CP194 = assay: as above; conditions: P. falciparum in erythrocytes, SYBR Green DNA, 72 h; series mostly up to 28.7 µM
# Method in brief: as §2
# [7] = Quantitative High-Throughput drug screen in 47 multiple myeloma cell lines against the NCATS MIPE library collection: RPMI8226_ATCC cell viability assay (AID 1919871); also: nearly all actives have a fitted effect of over 30% in size
# Method in brief: as §1
# 7G8 = assay: qHTS profiling for inhibitors of Plasmodium falciparum proliferation (AID 504749); also: nearly all actives have a fitted effect of over 60% in size; conditions: P. falciparum in erythrocytes, SYBR Green DNA, 72 h; series mostly up to 28.7 µM
# Method in brief: as §2
# ATS95 = assay: as above; conditions: P. falciparum in erythrocytes, SYBR Green DNA, 72 h; series mostly up to 28.7 µM
# Method in brief: as §2
# [8] = TFE3-RCC UOK109 viability, measured here: UOK109 Z-AUC
# [9] = TFE3-RCC viability, measured here: UOK124 Z-AUC
# [10] = TFE3-RCC viability, measured here: UOK145 Z-AUC
# [11] = measured here: PEO1 parental Z-AUC
# Potency is read from the fitted curve at half-maximal effect.
compound,measurement,setting,value
COC1=CC(C)=C[C@@H](C)[C@@H](O)[C@@H](C)CC(C)=CC=C[C@H](OC)[C@H]([C@@H](C)[C@@H](O)[C@H](C)[C@@]2(O)C[C@@H](O)[C@H](C)[C@@H](C(C)C)O2)OC1=O,Potency,[1],9.35 µM (active)
same,Potency,[2],0.0019 µM (active)
same,Potency,[3],20.9 µM (active)
same,Potency,[4]; TFE3-RCC UOK109 viability,26.4 µM (active)
same,z-score,[4]; [8],-1.69
same,z-score,[4]; [9],-2.76
same,z-score,[4]; [10],-3.22
C[C@]12CC[C@@H]3[C@@H](CCC4=CC(=O)CC[C@@H]43)[C@@H]1CC[C@@H]2OC(=O)CCc1ccccc1,Potency,[1],inactive
same,Potency,[5],inactive
same,Potency,[2],inactive
same,Potency,[3],inactive
same,Z-AUC,[6],-0.102 (inactive)
same,Z-AUC,[6]; [11],-0.728
same,Z-AUC,[6]; measured here: PEO4 Z-AUC,-0.686
same,z-score,[4]; [8],0.952
same,z-score,[4]; [9],0.605
same,z-score,[4]; [10],-2.12
CN(C)[C@@H]1C(=O)C(C(N)=O)=C(O)[C@@]2(O)C(=O)C3=C(O)c4c(O)cccc4[C@@](C)(O)[C@H]3[C@H](O)[C@@H]12,Potency,[1],inactive
same,Potency,[5],20.9 µM (active)
same,Potency,[2],inactive
same,Potency,[3],inactive
same,Z-AUC,[6],-0.415 (inactive)
same,Z-AUC,[6]; [11],-0.31
same,Z-AUC,[6]; measured here: PEO4 Z-AUC,0.0838
same,z-score,[4]; [8],2.05
same,z-score,[4]; [9],0.404
same,z-score,[4]; [10],0.671
same,Potency,AA1029,inactive
same,Potency,ATS189,inactive
same,Potency,CP185,inactive
same,Potency,CP191,inactive
same,Potency,CP192,inactive
same,Potency,CP194,inactive
CC[C@@]1(O)C(=O)OCc2c1cc1n(c2=O)Cc2cc3ccccc3nc2-1,Potency,[7],0.743 µM (active)
same,Potency,[5],0.743 µM (active)
same,Potency,[2],0.418 µM (active)
same,Potency,[3],0.105 µM (active)
same,Potency,[6],0.0389 µM (active)
same,Z-AUC,[6]; [11],-2.44
same,Z-AUC,[6]; measured here: PEO4 Z-AUC,-1.71
same,Potency,[4]; TFE3-RCC UOK109 viability,0.59 µM (active)
same,z-score,[4]; [8],-1.89
same,z-score,[4]; [9],-3.04
same,z-score,[4]; [10],-3.18
C[C@]12CC[C@H](O)CC1=CC[C@H]1[C@H]3CCC(=O)[C@@]3(C)CC[C@@H]12,Potency,[1],16.6 µM (active)
same,Potency,[5],inactive
same,Potency,[2],23.5 µM (active)
N=c1c2c(-c3ccccc3)c(-c3ccccc3)n(Cc3ccccc3)c2ncn1C1CCC(O)CC1 (configuration not stated),Potency,[7],14.8 µM (active)
same,Potency,[5],5.9 µM (active)
same,Potency,[2],2.09 µM (active)
same,Potency,[3],3.32 µM (active)
COc1cccc2c1[C@]13CCN(CC4CC4)[C@H](C2)[C@]1(OC)CCC(=O)C3,Potency,[1],inactive
same,Potency,[5],inactive
same,Potency,[2],inactive
same,Potency,[3],inactive
same,z-score,[4]; [8],0.6
same,z-score,[4]; [9],0.387
same,z-score,[4]; [10],0.213
N#C[C@H](O[C@@H]1O[C@H](CO[C@@H]2O[C@H](CO)[C@H](O)[C@H](O)[C@H]2O)[C@H](O)[C@H](O)[C@H]1O)c1ccccc1,Potency,[1],18.7 µM (active)
same,Potency,[7],23.5 µM (active)
same,Potency,[2],7.43 µM (active)
same,Potency,[3],18.7 µM (active)
NC1=NC(=O)N2CC12 (configuration not stated),Potency,[1],8.33 µM (active)
same,Potency,[5],inactive
same,Potency,[2],inactive
same,Potency,[3],inactive
same,z-score,[4]; [8],0.952
same,z-score,[4]; [9],1.24
same,z-score,[4]; [10],1.15
same,Potency,7G8,10 µM (active)
same,Potency,ATS189,inactive
same,Potency,ATS95,inactive
same,Potency,CP191,inactive
same,Potency,CP192,inactive
c1ccc(CCCN2CCN(CCOC(c3ccccc3)c3ccccc3)CC2)cc1,Potency,[7],20.9 µM (active)
same,Potency,[5],26.4 µM (active)
same,Potency,[2],20.9 µM (active)
same,Potency,[3],20.9 µM (active)
CC(=O)Nc1ccc(OC[C@](C)(O)C(=O)Nc2ccc([N+](=O)[O-])c(C(F)(F)F)c2)cc1,Potency,[1],inactive
same,Z-AUC,[6],-0.618 (inactive)
same,Z-AUC,[6]; [11],-0.737
same,Z-AUC,[6]; measured here: PEO4 Z-AUC,-0.359
Cc1[nH]nc2ccc(-c3cncc(OC[C@@H](N)Cc4c[nH]c5ccccc45)c3)cc12,Potency,[7],3.32 µM (active)
same,Potency,[5],14.8 µM (active)
same,Potency,[2],0.372 µM (active)
same,Potency,[3],0.296 µM (active)
same,Z-AUC,[6],-2.34 (inactive)
same,Z-AUC,[6]; [11],-1.86
same,Z-AUC,[6]; measured here: PEO4 Z-AUC,-2.37
CC[C@@H](C(N)=O)N1CCCC1=O,Potency,[7],inactive
same,Potency,[5],inactive
same,Potency,[2],inactive
same,Potency,[3],inactive
same,Z-AUC,[6],-0.418 (inactive)
same,Z-AUC,[6]; [11],-0.901
same,Z-AUC,[6]; measured here: PEO4 Z-AUC,-0.237
same,z-score,[4]; [8],1.12
same,z-score,[4]; [9],0.779
same,z-score,[4]; [10],0.655
COCC1(CO)C(=O)C2CCN1CC2 (configuration not stated),Potency,[7],20.9 µM (active)
same,Potency,[5],11.8 µM (active)
same,Potency,[2],7.43 µM (active)
same,Potency,[3],23.5 µM (active)
same,Z-AUC,[6],0.503 (inactive)
same,Z-AUC,[6]; [11],0.336
same,Z-AUC,[6]; measured here: PEO4 Z-AUC,0.128
CN1CCN(c2ccc([N+](=O)[O-])c3no[n+]([O-])c23)CC1,Potency,[1],5.9 µM (active)
same,Potency,[2],23.5 µM (active)
same,Potency,[3],18.7 µM (active)
same,Z-AUC,[6],1.21 (inactive)
same,Z-AUC,[6]; [11],1.82
same,Z-AUC,[6]; measured here: PEO4 Z-AUC,1.04
O=c1cccc2n1CC1CNC[C@H]2C1,Potency,[7],inactive
same,Potency,[5],inactive
same,Potency,[2],6.62 µM (active)
same,Potency,[3],5.26 µM (active)
same,Z-AUC,[6],1.36 (inactive)
same,Z-AUC,[6]; [11],1.98
same,Z-AUC,[6]; measured here: PEO4 Z-AUC,1.69
Cc1c(C(=O)c2cccc3ccccc23)c2cccc3c2n1[C@H](CN1CCOCC1)CO3,Potency,[7],23.5 µM (active)
same,Potency,[5],23.5 µM (active)
same,Potency,[2],23.5 µM (active)
same,Potency,[3],23.5 µM (active)
CC(C)(C)[C@]1(O)C[C@@H]2OC(=O)C[C@@]23C(=O)O[C@@H]2OC(=O)[C@H](O)C213 (some centres not stated),Potency,[7],inactive
same,Potency,[5],inactive
same,Potency,[2],inactive
same,Potency,[3],inactive
